# Experimental data from PubChem BioAssay AID2638 (Johns Hopkins Ion Channel Center, 2010).
# Active and inactive are the calls of the source.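 The calls were made as follows: active = compound restoring hERG potassium channel current, after block by a reference inhibitor, at any concentration tried; inactive = no current restored at any concentration tried.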
# Target: Voltage-gated inwardly rectifying potassium channel KCNH2 (Homo sapiens) (UniProt Q12809)
# Experiment: dose-dependent reversal of dofetilide hERG block – manual patch clamp, HEK293 cells, dose response (AID 2638)
# Details: tail current; current remaining: measured here: rescue from 100 nM dofetilide block, at 50 µM, stronger effect = higher value unless noted; series mostly up to 100 µM; potentiation: at the top concentration
# Sequence of Voltage-gated inwardly rectifying potassium channel KCNH2 (Homo sapiens) (Q12809 whole entry, looked up): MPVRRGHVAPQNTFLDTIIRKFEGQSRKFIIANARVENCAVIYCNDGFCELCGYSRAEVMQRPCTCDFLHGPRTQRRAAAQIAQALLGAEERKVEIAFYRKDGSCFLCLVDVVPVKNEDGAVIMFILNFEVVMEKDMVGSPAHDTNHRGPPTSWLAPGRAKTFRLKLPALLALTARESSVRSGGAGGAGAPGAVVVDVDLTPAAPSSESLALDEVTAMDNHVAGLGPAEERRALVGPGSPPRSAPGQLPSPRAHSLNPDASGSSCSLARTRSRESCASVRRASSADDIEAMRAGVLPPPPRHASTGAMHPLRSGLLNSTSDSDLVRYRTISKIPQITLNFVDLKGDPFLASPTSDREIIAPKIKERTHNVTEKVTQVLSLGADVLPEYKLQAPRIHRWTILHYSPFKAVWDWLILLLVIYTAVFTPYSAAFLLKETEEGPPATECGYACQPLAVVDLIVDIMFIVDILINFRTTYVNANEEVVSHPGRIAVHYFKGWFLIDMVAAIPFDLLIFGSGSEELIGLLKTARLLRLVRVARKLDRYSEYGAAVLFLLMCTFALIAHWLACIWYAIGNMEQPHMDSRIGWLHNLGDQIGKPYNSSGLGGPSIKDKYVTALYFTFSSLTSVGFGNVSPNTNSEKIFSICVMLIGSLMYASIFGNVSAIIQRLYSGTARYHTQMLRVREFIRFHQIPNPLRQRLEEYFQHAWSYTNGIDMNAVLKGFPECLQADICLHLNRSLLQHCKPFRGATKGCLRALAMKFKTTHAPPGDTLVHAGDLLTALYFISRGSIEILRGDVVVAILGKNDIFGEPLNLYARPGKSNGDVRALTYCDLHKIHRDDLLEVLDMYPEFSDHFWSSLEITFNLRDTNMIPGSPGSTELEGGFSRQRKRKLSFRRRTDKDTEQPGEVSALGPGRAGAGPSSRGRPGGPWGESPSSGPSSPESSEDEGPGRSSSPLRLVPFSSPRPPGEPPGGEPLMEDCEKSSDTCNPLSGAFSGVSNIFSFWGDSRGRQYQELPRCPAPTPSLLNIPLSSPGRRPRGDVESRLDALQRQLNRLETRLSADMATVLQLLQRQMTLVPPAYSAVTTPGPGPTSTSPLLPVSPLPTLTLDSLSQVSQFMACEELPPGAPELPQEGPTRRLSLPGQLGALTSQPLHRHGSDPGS
Compound,potentiation,current remaining
O=C(COc1ccc2ccccc2c1Br)Nc1cccnc1,383% (inactive),1%
O=C(O)c1cc(Cl)ccc1Nc1nc2cc(Cl)ccc2o1,,4.15%
CCC1CCCCN1C(=S)NC(=O)c1cccs1 (centres undefined),,"46.5% [measured here: rescue from 100 nM dofetilide block, at 10 µM, stronger effect = higher value]"
